# An excerpt weighted towards active compounds, which were near 4.6% of everything screened.
# tim10-1 inh: growth inhibitors of tim10-1 mutant yeast, primary screen, luminescence, uHTS. S. cerevisiae tim10-1 ts strain growth, BacTiter-Glo, 24 h. inhibition, % at 20 µM. 330,000 compounds, 2.2% hits;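 active means inhibition of at least 40%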;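 further: mutant grown at 25 °C; 0% = DMSO wells with yeast and 100% = wells holding no yeast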
# TIM10 inh: growth inhibitors of isogenic TIM10 control yeast, primary screen, counter-screen for tim10-1 yeast inhibitor project, luminescence, uHTS. 330,000 compounds, 1.4% hits. AID 463195, 2010. inhibition, % at 10 µM. S. cerevisiae TIM10 strain growth, BacTiter-Glo luminescence, 24 h;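 active means inhibition of 40% or more at the single tested concentration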;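 further: wild-type TIM10 isogenic control strain grown at permissive 25 °C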
# PfHsp90 set2: growth inhibition of PfHsp90-expressing yeast, primary screen, antimalarial PfHsp90 inhibitor project, S. cerevisiae, BacTiter-Glo luminescence, single point, set 2 | BacTiter-Glo ATP, 48 h; yeast lacking PDR1 and PDR3 efflux regulators | inhibition, % at 9.4 µM | 310,000 compounds, 0.32% hits;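 active means every replicate shows inhibition above about 80%, whatever the replicate mean, limit read from the data; inconclusive means mean inhibition reaches the set limit but some replicate falls short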;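 further: 0% = DMSO neutral controls and 100% = 20 µM radicicol positive controls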
# NALP3 yeast inh: NALP3 inflammasome inhibitors in reconstituted yeast, primary screen, luminescence, uHTS; inhibition, % at 10 µM; AID 2825, 2010; 330,000 compounds, 0.39% hits; Yeast reconstituted NLRP3/ASC/caspase-1, beta-gal luminescence, 24 h;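 active means inhibition of 50% or more; inactive means inhibition below 50%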;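 further: plate controls were induced DMSO wells for no effect and uninduced yeast grown without galactose for full effect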
# tim23-1 inh: growth inhibitors of tim23-1 mutant yeast, primary screen, luminescence, uHTS; S. cerevisiae tim23-1 growth, BacTiter-Glo luminescence, 24 h; inhibition, % at 20 µM; 330,000 compounds, 1.3% hits;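 active means growth inhibition of the mutant yeast at or above 50%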;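 further: temperature-sensitive mutant grown at 25 °C; plate controls were DMSO-treated mutant yeast for no effect and medium wells lacking yeast for full effect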
# SKKanGAS inh: S. pyogenes SKKanGAS growth inhibitors in kanamycin, primary screen, streptokinase expression inhibitor project, SKKanGAS strain, BacTiter-Glo luminescence. 6 h. inhibition, % at 7.5 µM. 300,000 compounds, 1.3% hits. AID 1662, 2009;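 active means mean replicate score, as percent of positive control median, at least 50; inconclusive means mean below 50 but one replicate at or above 50; inactive means mean and every replicate below 50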;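 further: strain carries kanamycin resistance gene driven by streptokinase promoter and grows in 40 µg/ml kanamycin; loss of luminescence reflects streptokinase promoter inhibition or plain growth inhibition; 0% = median of DMSO wells and 100% = positive control at its reference dose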
# * = called active by the depositor; ? = inconclusive; nt = no result shown.
SMILES,tim10-1 inh,TIM10 inh,PfHsp90 set2,NALP3 yeast inh,tim23-1 inh,SKKanGAS inh
CCCCNc1c(-c2ccc(OC)c(SC3CCCCC3)c2)nc2cnccn12,33.5,17.6,-57.3,12.6,36.3,103.9*
CC(/C=C1\SC(=S)N(CCCC(=O)Nc2ccc(C(=O)O)cc2)C1=O)=C\c1ccccc1,18.5,14.9,-11.9,11.1,19.3,120.6*
Cc1ccc(-c2noc(CN(C(=O)c3ccc4c(c3)OCO4)C(C)C)n2)cc1,14.6,27.1,-22.7,3.3,15.6,0.5
Cc1ccccc1NC(=O)c1sc(NC(=O)COc2ccccc2)c(C#N)c1C,6.3,-17.3,-7.1,6.5,-2.3,1.8
C/C(=N\N=C(/C)c1cccc(N)c1)c1cccc(N)c1,5.9,0.4,nt,15.9,-4.7,-1.4
O=C1C2C3C=CC(CNS(=O)(=O)c4ccccc4)(O3)C2C(=O)N1c1ccc(Cl)cc1 (configuration not stated),38.3,8.2,105.3*,5.7,35.0,-12.9
Cc1ccccc1OCCCc1c(C)n[nH]c1C,-6.0,11.3,-59.0,20.2,33.0,64.5*
CN(C(=O)Cn1cnc2ccccc2c1=O)C1CCS(=O)(=O)C1 (configuration not stated),2.3,5.0,nt,-2.8,-0.2,3.3
S=c1nc[nH]c2c1ncn2C1CCCC1,nt,nt,8.7,nt,nt,-1.1
COc1ccc(CN(C)CC(=O)Nc2ccc(Cl)cc2C(F)(F)F)c(OC)c1,31.3,6.4,19.9,5.0,19.7,27.8
CCOC(=O)c1ccc(N2N=C(C)/C(=C/C=C/c3ccco3)C2=O)cc1,17.0,11.2,9.3,2.7,10.8,3.1
COc1ccc(NC(=S)Nc2cc(C)[nH]n2)cc1Cl,15.8,-3.3,12.8,5.5,-12.4,-12.0
Clc1cccc(Cl)c1CSc1nnc(/C=C/c2ccccc2)o1,2.0,-22.1,-6.0,21.7,2.4,53.7*
Cc1ccc(/C=C/c2ccc(=O)n(Cc3ccccc3Cl)n2)cc1,11.9,-8.7,nt,29.9,-3.3,69.2*
CC1(C)CC(=O)C/C(=N\NC(=O)CCc2ccc(S(=O)(=O)N3CCOCC3)cc2)C1,15.1,0.5,nt,4.2,3.7,-4.3
N=C1/C(=C/c2ccc(-c3cccc(C(=O)O)c3)o2)C(=O)N=C2SC=C(c3ccccc3)N12,12.7,23.7,-6.3,19.2,1.2,78.8*
Cc1nc(C)c(Oc2cccc(C(F)(F)F)c2)c(=O)[nH]1,11.2,6.8,13.0,15.5,12.0,-3.4
Fc1ccccc1NC(=S)NCc1ccccc1,16.7,12.9,-2.8,2.3,9.8,7.9
Cc1c(CCC(=O)O)c(=O)oc2c(C)c(OCc3cc4c(cc3Cl)OCO4)ccc12,12.5,11.6,1.3,3.0,9.8,67.2*
C/C(=C\c1ccccc1)C1Nc2cccc3cccc(c23)N1,24.0,-0.5,nt,14.1,25.5,nt
COc1cccc(NC(=O)COC(=O)C2CCCCC2)c1,5.2,4.7,-3.3,22.3,18.2,nt
O=C(CSc1ccc2nnc(CCNC(=O)c3ccccc3)n2n1)NCc1ccco1,-2.6,12.0,6.1,14.1,-1.2,0.9
Oc1ccccc1/C=N/NC(=S)NCCc1ccccc1,nt,nt,-14.7,nt,nt,95.9*
Cc1ccc(S(=O)(=O)Nc2cccc(-c3ccc(N4CCCCCC4)nn3)c2)cc1,18.9,-2.4,-5.8,15.9,16.1,10.2
O=C1/C(=C/c2cccnc2)SC(=NCc2ccccc2)N1Cc1ccccc1,-4.8,23.4,33.5,4.9,5.5,54.0*
SMILES,tim10-1 inh,TIM10 inh,PfHsp90 set2,NALP3 yeast inh,tim23-1 inh,SKKanGAS inh
N#CC1C(C#N)N2CCCN2C1c1ccc(Br)cc1 (configuration not stated),-1.0,11.8,-1.8,9.9,10.5,8.6
CCOC(=O)Cc1csc(NC(=O)CSc2nc(=O)[nH]c3c2CCCC3)n1,-14.3,4.3,20.3,12.7,-7.6,-2.2
Cn1c(Oc2ccccc2NCc2cc(Br)ccc2O)cc(=O)n(C)c1=O,17.8,3.2,0.4,9.4,23.2,58.7*
Cc1ccc(NC(=O)CN2C(=O)S/C(=C/c3ccc(-c4cc(C(=O)O)ccc4C)o3)C2=O)cc1C,23.7,0.6,-18.6,-0.8,11.7,84.5*
CCOC(=O)c1ccc(NC(=S)NN)cc1,38.5,18.0,-30.8,-2.7,24.2,69.9*
CCN(Cc1ccncc1)C(=O)c1ccccc1NS(=O)(=O)c1ccc(F)cc1,25.8,5.2,-2.3,-17.5,17.6,-12.0
COc1ccc(C(CNC(=O)c2c(C)nn(Cc3ccc(C)cc3)c2Cl)N2CCOCC2)cc1 (configuration not stated),9.6,9.0,0.0,6.6,18.9,nt
COc1ccc(-c2ncn(CCC#N)c2[N+](=O)[O-])cc1,4.1,5.3,-8.4,-8.1,5.8,96.7*
CCC(=O)OCOc1ccc(/C=C2/CCC(CN(C)C)C2=O)cc1 (configuration not stated),nt,nt,143.0*,nt,nt,nt
COC(=O)c1ccc(N2CCC(c3cc(-c4ccc(OC)cc4)n[nH]3)CC2)c([N+](=O)[O-])c1,34.4,23.6,-89.2,20.4,6.5,90.3*
COc1ccc(/C=C2\Sc3ccc(C(=O)N4CCN(Cc5ccccc5)CC4)cc3N(C)C2=O)cc1OC,10.9,-2.4,26.6,2.4,21.6,70.9*
CCOC(=O)c1sc(NC(=O)Nc2cccc(Cl)c2)cc1C,3.9,10.7,-6.7,5.1,1.6,94.9*
O=C(N/N=C/c1cc([N+](=O)[O-])ccc1O)c1cccc(NC(=O)c2cccc(Cl)c2)c1,-0.4,18.6,-4.3,-1.6,-14.4,76.5*
CCCC(=O)Nc1nc(C)c(-c2csc(Nc3ccccc3C)n2)s1,11.4,5.3,-21.6,16.1,9.1,16.1
Cc1ccc(C)c(S(=O)(=O)N(C(=O)c2ccncc2)c2ccc(OC(=O)c3ccncc3)cc2)c1,11.2,13.2,-71.3,-2.8,27.0,20.4
O=C(CSc1ccccn1)N/N=C/c1cc([N+](=O)[O-])ccc1O,3.5,-2.6,3.6,12.3,35.7,114.8*
CN1CCN(C2=Cc3ccc(Cl)cc3Sc3ccc(F)cc32)CC1,-12.3,15.0,-4.5,7.0,22.5,60.3*
OC(c1ccccc1)c1ccncc1 (configuration not stated),-7.6,-1.8,-7.2,1.5,-3.3,1.1
